The nature of assay [1]: antimalarial activity against Dd2 strain (AID 2302;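 active means growth inhibition above 50% at the single 2 µM test dose, taken to imply half-maximal potency below 2 µM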;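 further: 0% = DMSO untreated growth and 100% = chloroquine plus artemisinin killed control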). To be noted: P. falciparum Dd2 in RBCs, LDH growth readout, 72 h; at 2 µM; stronger effect = higher value.
A short description of assay [2]: HepG2 cytotoxicity, primary screen, cytotoxicity control for P. falciparum antimalarial project, cell-based, ATP luminescence (AID 2303;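 active means inhibition above 50%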;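 further: 0% = DMSO wells and 100% = digitonin-killed cells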). To be noted: HepG2 viability, 24-48 h, at 10 µM, stronger effect = higher value.
Assay [3] deals with L-lactate dehydrogenase (Plasmodium falciparum (isolate CDC / Honduras)) (UniProt Q27743). In words: PfLDH activity inhibition – cell lysate, 3D7 strain, counter-screen for P. falciparum growth inhibition project (AID 2304).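 Further: 0% = vehicle and 100% = reference inhibitor.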 To be noted: P. falciparum 3D7 crude extract, LDH APAD/NBT absorbance; at 2 µM; stronger effect = higher value. Background: A counterscreen serves to expose hits that act by an unwanted route or on another target.

Assay [4] is described as follows: inhibition of 3D7 malaria parasite growth – strain 3D7 (AID 2306).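 Further: 0% = DMSO wells and 100% = chloroquine plus artemisinin control wells.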 To be noted: P. falciparum 3D7 erythrocytic growth, LDH absorbance, 72 h; at 2 µM; stronger effect = higher value.
Assay [5] deals with Calcium-dependent protein kinase 1 (Plasmodium falciparum (isolate 3D7)) (UniProt P62344). In words: PfCDPK1 kinase inhibitors, biochemical, TCAMS library (AID 1159585; cut-off not given, nearly all actives have IC50 up to about 0.98 µM;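 further: inhibitors leave more ATP so luminescence rises with inhibition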). To be noted: recombinant PfCDPK1, Kinase-Glo ATP depletion luminescence. (Kinase-Glo measures the ATP left after a reaction by luminescence.)
For assay [6], the target named is Plasmodium falciparum protein kinase 6 (PK6, PF3D7_1337100) (UniProt Q8IDW1). In words: PfPK6 kinase inhibitors, biochemical, TCAMS library (AID 1159586). To be noted: recombinant PfPK6, Kinase-Glo ATP depletion luminescence.
The target in assay [7] is Protein kinase 7 (PK7), Plasmodium falciparum 3D7 (PF3D7_0213400) (UniProt Q7YTF7). In words: inhibition of Plasmodium PK7 catalytic activity – biochemical, TCAMS antimalarial set, Kinase-Glo luminescence (AID 1159587). The following applies: recombinant PfPK7, Kinase-Glo ATP depletion luminescence.
Assay [8] has as its target Calcium-dependent protein kinase 4 (Plasmodium falciparum (isolate 3D7)) (UniProt Q8IBS5). The assay can be described thus: PfCDPK4 kinase inhibitors, biochemical, TCAMS library (AID 1159588; cut-off not given, nearly all actives have IC50 up to about 0.91 µM). To be noted: recombinant PfCDPK4, Kinase-Glo ATP depletion luminescence.

Values without a mark were called inactive. For some of these results: Entries with a potency or affinity are not part of this list. Calls of active or inactive are those of the source. Unless noted, how the calls were made is not given here.

Chain of Protein kinase 7 (PK7), Plasmodium falciparum 3D7 (PF3D7_0213400) (Q7YTF7 1-343): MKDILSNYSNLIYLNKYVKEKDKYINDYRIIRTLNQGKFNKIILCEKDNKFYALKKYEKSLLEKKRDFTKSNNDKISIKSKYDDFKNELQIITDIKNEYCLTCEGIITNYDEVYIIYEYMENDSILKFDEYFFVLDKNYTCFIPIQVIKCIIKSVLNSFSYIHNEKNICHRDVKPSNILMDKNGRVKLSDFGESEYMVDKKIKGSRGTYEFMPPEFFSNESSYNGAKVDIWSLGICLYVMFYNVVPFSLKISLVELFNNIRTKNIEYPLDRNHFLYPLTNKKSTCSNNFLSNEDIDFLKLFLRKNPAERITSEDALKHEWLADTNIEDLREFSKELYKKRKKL
Chain of Calcium-dependent protein kinase 1 (Plasmodium falciparum (isolate 3D7)) (P62344 whole entry, looked up): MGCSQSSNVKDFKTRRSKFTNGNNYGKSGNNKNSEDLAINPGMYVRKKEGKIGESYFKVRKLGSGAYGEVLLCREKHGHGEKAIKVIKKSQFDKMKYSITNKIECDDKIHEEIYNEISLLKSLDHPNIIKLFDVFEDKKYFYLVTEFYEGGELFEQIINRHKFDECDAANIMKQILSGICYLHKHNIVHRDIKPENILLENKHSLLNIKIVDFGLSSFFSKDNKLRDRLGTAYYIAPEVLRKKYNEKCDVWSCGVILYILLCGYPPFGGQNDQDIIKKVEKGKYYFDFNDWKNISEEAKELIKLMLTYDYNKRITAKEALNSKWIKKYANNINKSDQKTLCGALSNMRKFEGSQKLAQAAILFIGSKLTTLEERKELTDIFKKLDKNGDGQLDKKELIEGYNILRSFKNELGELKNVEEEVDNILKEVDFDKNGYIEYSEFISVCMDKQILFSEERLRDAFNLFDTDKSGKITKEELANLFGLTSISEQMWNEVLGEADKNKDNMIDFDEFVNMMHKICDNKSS
Chain of L-lactate dehydrogenase (Plasmodium falciparum (isolate CDC / Honduras)) (Q27743 whole entry, looked up): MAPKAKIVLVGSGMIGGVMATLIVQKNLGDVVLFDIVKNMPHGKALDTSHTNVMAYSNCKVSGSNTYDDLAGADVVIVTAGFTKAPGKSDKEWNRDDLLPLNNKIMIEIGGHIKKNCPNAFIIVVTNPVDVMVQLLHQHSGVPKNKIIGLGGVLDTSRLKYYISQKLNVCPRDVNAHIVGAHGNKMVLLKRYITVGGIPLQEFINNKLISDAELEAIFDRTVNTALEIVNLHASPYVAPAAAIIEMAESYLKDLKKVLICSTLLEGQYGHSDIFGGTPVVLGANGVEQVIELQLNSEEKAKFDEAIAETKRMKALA
Chain of Calcium-dependent protein kinase 4 (Plasmodium falciparum (isolate 3D7)) (Q8IBS5 whole entry, looked up): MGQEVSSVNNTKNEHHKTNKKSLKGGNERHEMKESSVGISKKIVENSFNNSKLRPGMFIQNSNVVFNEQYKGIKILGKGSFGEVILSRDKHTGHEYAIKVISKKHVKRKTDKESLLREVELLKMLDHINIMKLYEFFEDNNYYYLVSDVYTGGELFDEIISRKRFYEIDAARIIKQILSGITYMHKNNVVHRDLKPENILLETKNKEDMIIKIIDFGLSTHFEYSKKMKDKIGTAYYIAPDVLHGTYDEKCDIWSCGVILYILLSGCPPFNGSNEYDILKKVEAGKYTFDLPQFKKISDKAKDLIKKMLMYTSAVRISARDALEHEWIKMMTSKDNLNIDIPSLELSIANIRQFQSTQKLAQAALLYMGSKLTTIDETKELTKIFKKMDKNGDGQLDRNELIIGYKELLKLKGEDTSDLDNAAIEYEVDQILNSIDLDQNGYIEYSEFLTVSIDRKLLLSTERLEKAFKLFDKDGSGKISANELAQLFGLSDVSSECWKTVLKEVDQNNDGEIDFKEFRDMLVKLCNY
Chain of Plasmodium falciparum protein kinase 6 (PK6, PF3D7_1337100) (Q8IDW1 1-305): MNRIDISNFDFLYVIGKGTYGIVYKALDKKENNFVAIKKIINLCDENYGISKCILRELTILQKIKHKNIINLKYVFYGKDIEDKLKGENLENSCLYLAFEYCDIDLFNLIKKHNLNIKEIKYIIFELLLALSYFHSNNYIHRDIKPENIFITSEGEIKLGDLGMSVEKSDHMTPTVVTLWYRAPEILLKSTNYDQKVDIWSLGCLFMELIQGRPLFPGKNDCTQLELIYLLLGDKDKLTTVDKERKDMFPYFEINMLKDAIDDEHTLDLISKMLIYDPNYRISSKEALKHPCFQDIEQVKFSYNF

The term inhibition denotes the drop in the measured response relative to a control, in per cent. As to `CCCCCCCn1c(=N)n(CC(O)c2ccc(Cl)c(Cl)c2)c2ccccc21` (stereo not given), the results for the growth inhibition in assay [1] and in assay [4] were 100% (active) and 98% (active), respectively. Further, the inhibition in assay [2] was 99% (active); in assay [3] it was 2%. Moreover, the outcome in assay [5], in assay [6], in assay [7] and in assay [8] was inactive.

In the case of `C(=NNc1ccnc2ccccc12)c1ccncc1`, the growth inhibition in assay [1] was 27%; in assay [4], 95% (active). For the same molecule, the inhibition was 7% in assay [2] and -2% in assay [3]. The outcome in assay [5], in assay [6], in assay [7] and in assay [8] was inactive.

`COCCn1c(SC(C)C(=O)Nc2cc(C(F)(F)F)ccc2Cl)nc2ccccc2c1=O` (stereo not given): the results for the growth inhibition in assay [1] and in assay [4] were 95% (active) and 97% (active), respectively. Moreover, the inhibition in assay [2] was 8%; in assay [3] it was 4%. Moreover, the outcome in assay [5], in assay [6], in assay [7] and in assay [8] was inactive.

Take `c1ccc(CCNc2ncnc3c2[nH]c2ccccc23)cc1`: the growth inhibition in assay [1] was 94% (active); in assay [4], 95% (active). In addition, the inhibition is 50% (active) in assay [2] and -1% in assay [3]. Further, the outcome in assay [5], in assay [6], in assay [7] and in assay [8] was inactive.

Take `Cc1cccc(N2CCN(C3CCC(NC(=O)c4cc5ccccc5[nH]4)CC3)CC2)c1C` (stereo not given): the growth inhibition in assay [1] is 21%; in assay [4], 101% (active). The values for the inhibition in assay [2] and in assay [3] were 49% and -4%, respectively. Further, the result in assay [5], in assay [6], in assay [7] and in assay [8] was inactive.

These data come from PubChem BioAssay.
